Compounds with a hit are over-represented: about 1.9% of the library has one in this group of screens.
PP1 counter: blocks human PP1-alpha phosphatase, a PP5 counter-screen; inhibition, % at 6.7 µM; purified PP1alpha, OMFP fluorescence; actives 0.9% (n = 320,000); P62136;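 active = inhibition above the mean inhibition of all tested compounds plus 3 SD, computed separately for each screening campaign, cut at about 15% in these data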
Target sequence (P62136 whole entry, looked up): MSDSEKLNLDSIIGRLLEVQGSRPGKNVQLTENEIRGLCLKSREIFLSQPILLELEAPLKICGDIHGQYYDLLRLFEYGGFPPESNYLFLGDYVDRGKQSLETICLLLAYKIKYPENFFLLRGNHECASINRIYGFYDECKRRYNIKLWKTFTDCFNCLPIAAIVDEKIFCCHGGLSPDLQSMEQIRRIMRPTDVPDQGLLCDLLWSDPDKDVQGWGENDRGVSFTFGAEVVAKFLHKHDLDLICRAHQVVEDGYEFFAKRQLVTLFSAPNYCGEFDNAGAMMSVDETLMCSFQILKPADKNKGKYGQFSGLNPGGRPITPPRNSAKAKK
PP5 inh: blocks human protein phosphatase 5 activity; AID 1987; actives 0.18% (n = 320,000); purified PP5c, OMFP substrate fluorescence; P53041; inhibition, % at 6.7 µM;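 active = inhibition above the campaign's mean inhibition across all tested compounds plus 3 SD, cut at about 9.5% in these data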;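 also: 0% = DMSO only and 100% = 100 µM cantharidin control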
H9c2 protect: modulators protecting cardiomyocytes from myocardial damage; H9c2 cardiomyocytes, H2O2 injury protection, ATPLite, 2 h; protection from H2O2 cell death, % at 20 µM; actives 0.63% (n = 360,000); AID 588492;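 active = compounds giving at least 50% protection of heart cells from peroxide-induced death in the single-dose screen, raw or plate-pattern-corrected value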;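 also: 0% = DMSO wells with peroxide and 100% = DMSO wells without peroxide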
ATG4B inhibitor: ATG4B (human) cysteine protease inhibition; ATG4B cleavage of LC3-PLA2, NBD-HPC fluorescence, 1 h; Q9Y4P1; AID 504462; inhibition, % at 8.33 µM; actives 0.51% (n = 340,000); in the data active = inhibition above about 40%
ATG4B confirm: confirmation of human ATG4B inhibitors | shares compounds with ATG4B inhibitor | inhibition, % at 8.33 µM | AID 504757 | actives 92% (n = 320) | ATG4B protease fluorescent substrate cleavage assay; in the data active = inhibition above about 39%
PLA2 counter: inhibits human PLA2, flagging false ATG4B inhibitors. shares compounds with ATG4B inhibitor. purified PLA2, NBD-C6-HPC fluorescence, 45 min. inhibition, % at 8.33 µM. actives 66% (n = 1,600). AID 588402; in the data active = inhibition above about 50%
Target sequence (P04054 whole entry, looked up): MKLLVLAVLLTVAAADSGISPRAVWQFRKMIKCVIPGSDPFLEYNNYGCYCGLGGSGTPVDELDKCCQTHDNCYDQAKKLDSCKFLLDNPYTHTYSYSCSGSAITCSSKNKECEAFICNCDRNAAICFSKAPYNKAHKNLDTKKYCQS
An asterisk follows results filed as active; / = no result shown.

SMILES	PP1 counter	PP5 inh	H9c2 protect	ATG4B inhibitor	PLA2 counter	others
C=CCn1c(-c2oc3nc(-c4ccccc4)cc(-c4ccccc4)c3c2N)n[nH]c1=S	1	0	-4	42*	35	ATG4B confirm=70*
Nc1ccc2c(c1)C(=O)C(=O)c1ccccc1-2	39*	8	-23	78*	11	ATG4B confirm=27
O=C(Nc1nc(-c2ccccn2)cs1)c1ccc([N+](=O)[O-])o1	11	2	40	-9	/
CCCOc1c(Br)cc(C(N)=O)cc1OCC	4	-2	-1	42*	56*
Cc1cc(C(=O)NC(C)C2CC2)c(Cl)cc1Cl (centres undefined)	3	2	2	1	/
C[C@H]1c2cccc(O)c2C(O)=C2C(=O)[C@]3(O)C(O)=C(C(N)=O)C(=O)[C@@H](N(C)C)[C@@H]3[C@@H](O)[C@@H]21	4	2	4	40*	1	ATG4B confirm=66*
CCn1c(SCC(=O)Nc2nc(C)cs2)nnc1-c1ccncc1	-4	-1	3	0	/
Cn1c(SCc2cccc(F)c2)nnc1-c1ccccn1	1	4	8	2	/
NS(=O)(=O)c1cc(C(=O)NC2CCSc3ccccc32)ccc1Cl (centres undefined)	2	2	1	54*	25	ATG4B confirm=43*
CN(Cc1ccco1)S(=O)(=O)c1nnc(NC(=O)c2ccc(F)cc2)s1	0	1	-4	-2	/
O=C(O)CN1C(=O)/C(=C\c2cc(Br)ccc2OCc2ccccc2F)SC1=S	16*	0	-3	56*	51*
COc1ccc(CNC(=O)N2CCN(c3cccc(C)c3C)CC2)cc1OC	-1	3	5	3	/
CC(=O)N(C(C)=O)N1C(=O)/C(=C/c2ccc(Cl)cc2)SC1=S	-1	2	-22	68*	57*
Cc1ccccc1CSc1nnc(NC(=O)C2COc3ccccc3O2)s1 (centres undefined)	3	2	-17	49*	61*
c1ccc(C2=Nc3c(ccc4ccccc34)C(c3ccncc3)=NN2)cc1	-1	2	8	47*	71*
CC(C)C(=O)Nc1ccc(Oc2ccc3c(c2)C(=O)NC3=O)cc1	-3	2	-1	-9	/
Fc1ccc(C2CC(c3ccco3)=Nc3ccccc3S2)cc1 (centres undefined)	1	0	1	46*	67*
O=[N+]([O-])c1ccc(Cl)c(C2Nc3cccc4cccc(c34)N2)c1	8	5	-2	54*	71*
O=C(NCCC1=CCCCC1)Nc1ccc2nsnc2c1	0	2	-21	46*	50
COc1ccc(-c2cc(=O)oc3c(C)c(OCC(=O)N[C@@H](Cc4ccc(O)cc4)C(=O)O)ccc23)cc1	-5	0	-3	-29	/
Cc1ccccc1C(=O)NC(=S)Nc1ccc(S(=O)(=O)N(C)c2ccccc2)cc1	0	2	-19	48*	57*
Cn1c(COc2ccc(Br)cc2)nnc1SC1CCc2ccccc2C1=O (centres undefined)	0	4	-5	50*	62*
CCN(CC(=O)Nc1ccccc1C(F)(F)F)C(=O)c1cc(S(=O)(=O)N2CCCCCC2)ccc1OC	1	-1	3	-10	/
Cc1ccc(OCC(=O)N/N=C\c2cn(Cc3ccccc3)c3ccccc23)cc1C	-2	0	-8	43*	10
O=C(CN(c1cccc(C(F)(F)F)c1)S(=O)(=O)c1ccc(Cl)c([N+](=O)[O-])c1)NCc1ccccc1Cl	13	6	-14	54*	53*
SMILES	PP1 counter	PP5 inh	H9c2 protect	ATG4B inhibitor	PLA2 counter	others
CCc1nc2ccc(C(=O)NCCc3ccccc3OC)cc2nc1CC	-4	-1	4	9	/
CCc1nc(N2CCN(C(=O)c3ccccc3)CC2)c2c3c(sc2n1)CCCC3	3	1	17	75*	82*
O=c1c2ccccc2nc(SCc2cn3ccsc3n2)n1-c1ccccc1	1	0	18	60*	73*
COc1cc(NC(=O)COC(=O)CCc2nc3ccccc3c(=O)[nH]2)cc(OC)c1	/	/	15	-10	/
CCOc1cc(C(=O)Nc2cc3c(cc2N2CCOCC2)n(C)c(=O)n3C)cc(OCC)c1OCC	-1	2	1	-6	/
O=C(Cn1[nH]c(=O)c2ccccc2c1=O)Nc1ccc2c(c1)CCC2	2	2	29	-22	/
CCOc1c(Br)cc(C(N)=O)cc1OCc1ccccc1	6	8	-11	79*	80*
CCOC(=O)C(=NCC1CCCO1)NNc1ccccc1Cl (centres undefined)	-3	2	1	29	/
Cn1c(C(=O)N2CCN(c3nc4ccccc4s3)CC2)cc2sccc21	1	2	-17	-16	/
O=C(N/N=C/c1coc2ccccc2c1=O)c1cn(-c2ccccc2)nc1-c1ccccc1	-1	-2	4	92*	94*
Cc1cc([N+](=O)[O-])nn1CCCC(=O)Nc1cc(Oc2ccc(F)cc2)cc([N+](=O)[O-])c1	0	-1	-4	61*	62*
CNS(=O)(=O)c1cc(-c2nnc(Nc3ccc(CC(N)=O)cc3)c3ccccc23)ccc1C	0	-2	5	91*	91*
O=C(Cc1ccsc1)NNC(=O)c1cccc(Cl)c1	-2	0	4	1	/
Fc1ccc(Nc2nc(N/N=C/c3ccco3)nc(N3CCCCC3)n2)cc1	4	1	-1	64*	78*
Cc1ccc(-c2nnc(Nc3ccc(CC(N)=O)cc3)c3ccccc23)cc1	1	-1	5	97*	97*
O=C(Nc1cccc(S(=O)(=O)N2CCOCC2)c1)C1CC1	/	/	-1	3	/
C/C(=N\NC(=O)COc1ccccc1-c1ccccc1)c1ccccn1	3	0	39	-3	/
COc1cccc(C2C(C(N)=O)=C(C)Nc3nc(CCCO)nn32)c1 (centres undefined)	-1	4	3	7	/
COC(=O)C=CC(=NNc1ccccc1)c1ccccc1	/	/	-8	-1	/
O=C(Nc1cccc(Cl)c1N1CCCC1)c1ccc([N+](=O)[O-])o1	3	-3	-10	3	/
Cc1csc(NC(=O)c2cc3c(C)nn(Cc4ccccc4Cl)c3s2)n1	1	4	-2	66*	58*

Source: PubChem BioAssay (several laboratories)
